p53null 39C tox = selectivity test: cytotoxicity in p53 null cells, nonpermissive temperature. H1299 p53-null (neo) cells, 39C, ATPlite viability, 24 h. Potency, µM (titrated, usually from 46.1 µM), for the others: at the highest dose activity, negative = cell killing, hits mostly cytotoxic. hit rate 0.97% among 55,000. AID 904;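 also: potency is read from the fitted curve at half-maximal effect; 0% = DMSO only and -100% = full killing by 100 µM tamoxifen; nearly all actives have a fitted effect of over 50% in size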
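H1299 lung cancer cells, p53-null (H1299-neo) or expressing p53 A138V (H1299-p53A138V), were plated overnight at 37C, then exposed to compounds at up to 46 uM for 24 hr at 39C. Viability was read by ATP-based luminescence.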
S16 F2sN tox = cytotoxicity in S16 Pmp22-F2sN Schwann cells | S16 Pmp22-F2sN Schwann cells viability, CellTiter-Glo, 24 h | Potency, µM (top dose mostly 57.5 µM), for inactives: top-dose activity change, negative = cytotoxicity, usual class: cytotoxic | hit rate 0.48% among 43,000; also: potency is read from the fitted curve at half-maximal effect; % is scaled to controls: 0 for no effect and ±100 for the full control effect; nearly all actives have a fitted effect of over 65% in size
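Used to flag compounds lowering reporter output through toxicity, this quantitative HTS measures ATP-based CellTiter-Glo luminescence in S16 Pmp22-F2sN Schwann cells after 24 h compound exposure at 37C.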
PMP22 txn prim = modulators of PMP22 gene transcription in S16 Schwann cells. hit rate 2% among 43,000. AID 1508649. Potency, µM (series often up to 57.5 µM), for the others: at the highest dose activity change, negative = inhibition, actives largely listed as inhibitors. S16 Pmp22-F2sN Schwann cells, FLuc/NLuc coincidence luminescence, 24 h; active = clear falling dose curves in both reporters; inconclusive = both reporters move, but less clearly or upward; inactive = either reporter flat; the % is the NLuc reporter signal; also: potency is read from the fitted curve at half-maximal effect; % is scaled to controls: 0 for no effect and ±100 for the full control effect
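qHTS, 1536-well. Cells seeded, compounds added by pin tool, 24 h 37C. Nano-Glo reagent 1 (lysis/FLuc), 10 min RT, read; Stop&Glo, 10 min RT, read NLuc.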
OvCa metastasis = inhibitors of ovarian cancer cell adhesion and invasion in omental model; SKOV3ip1-GFP adhesion/invasion on 3D omental model, fluorescence; AID 1963576; hit rate 0.1% among 46,000; Potency, µM (doses to about 45.8 µM), inactives show at the top dose activity change, negative = inhibition, usual class: inhibitors;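 also: potency is read from the fitted curve at half-maximal effect; plate controls were DMSO wells for no effect and tomatine positive control wells for full effect; nearly all actives have a fitted effect of over 65% in size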
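qHTS, 4-pt dose (0.36-46 umol/L); SKOV3ip1-GFP, 1,200 cells/well, no FBS; primary omental fibroblast/mesothelial co-culture 48 h pre-grown; 2 h RT + 16 h 37 C; PBS wash, 4% PFA; GFP count 488/509 nm.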
p53null 32C kill = selectivity test: cytotoxicity in p53 null cells, permissive temperature; H1299-neo p53 null cells, ATP luminescence, 24 h, 32C; Potency, µM (highest dose often 46.1 µM), for the others: top-dose activity change, negative = cytotoxicity, most hits filed as cytotoxic; hit rate 0.62% among 55,000; AID 903;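 also: potency is read from the fitted curve at half-maximal effect; 0% = DMSO only and -100% = full killing by 100 µM tamoxifen; nearly all actives have a fitted effect of over 55% in size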
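ATP-content luminescence in p53-null H1299-neo cells after 24 h compound exposure (up to 46 uM) at 32C permissive temperature; 0% and 100% killing set by DMSO and 100 uM tamoxifen; Hill-equation AC50.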
pS6 MEF inh = reduces mTORC1 signaling in Tsc2 and p53 null MEF cells | Tsc2-/- p53-/- MEF, phospho-rpS6 immunofluorescence/PI, 24 h | Potency, µM (highest dose often 38.3 µM), for the others: at the top dose activity change, negative = inhibition, actives largely listed as inhibitors | hit rate 0.78% among 44,000 | AID 493208;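 also: potency is read from the fitted curve at half-maximal effect; plate controls were DMSO for no effect and rapamycin for full effect; nearly all actives have a fitted effect of over 50% in size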
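Compounds act on Tsc2-/-, p53-/- fibroblasts carrying an empty vector for 24 h before fixation and dual staining for phospho-S6 and DNA (propidium iodide). Values are percentages of cells above a rapamycin-defined pS6/PI threshold.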
NLuc sat counter = NanoLuc enzyme inhibition artifact for PMP22 screen; shares compounds with PMP22 txn prim; Secreted NLuc enzyme (filtered S16 cell medium), Nano-Glo luminescence; Potency, µM (top dose mostly 57.5 µM), without a hit: top-dose activity change, negative = inhibition, usual class: inhibitors; hit rate 4% among 690; also: potency is read from the fitted curve at half-maximal effect; % is scaled to controls: 0 for no effect and ±100 for the full control effect
NLuc Km counter = inhibits NanoLuc under Km conditions, PMP22 counter-screen; secreted NLuc enzyme, coelenterazine luminescence, Km conditions; hit rate 5% among 690; Potency, µM (top dose mostly 57.5 µM), for inactives: top-dose activity change, negative = inhibition, actives largely listed as inhibitors; shares compounds with PMP22 txn prim; also: potency is read from the fitted curve at half-maximal effect; % is scaled to controls: 0 for no effect and ±100 for the full control effect
FLuc counter = firefly luciferase enzyme inhibition artifact for PMP22 screen; AID 1508640; shares compounds with PMP22 txn prim; 690 tested, under 10 active; Potency, µM (top dose mostly 57.5 µM), for the others: top-dose activity, negative = inhibition, hits mostly inhibitors; purified P. pyralis FLuc, luminescence, 10 min; also: % of control where 0% means no effect
Target sequence (P08659 whole entry, looked up): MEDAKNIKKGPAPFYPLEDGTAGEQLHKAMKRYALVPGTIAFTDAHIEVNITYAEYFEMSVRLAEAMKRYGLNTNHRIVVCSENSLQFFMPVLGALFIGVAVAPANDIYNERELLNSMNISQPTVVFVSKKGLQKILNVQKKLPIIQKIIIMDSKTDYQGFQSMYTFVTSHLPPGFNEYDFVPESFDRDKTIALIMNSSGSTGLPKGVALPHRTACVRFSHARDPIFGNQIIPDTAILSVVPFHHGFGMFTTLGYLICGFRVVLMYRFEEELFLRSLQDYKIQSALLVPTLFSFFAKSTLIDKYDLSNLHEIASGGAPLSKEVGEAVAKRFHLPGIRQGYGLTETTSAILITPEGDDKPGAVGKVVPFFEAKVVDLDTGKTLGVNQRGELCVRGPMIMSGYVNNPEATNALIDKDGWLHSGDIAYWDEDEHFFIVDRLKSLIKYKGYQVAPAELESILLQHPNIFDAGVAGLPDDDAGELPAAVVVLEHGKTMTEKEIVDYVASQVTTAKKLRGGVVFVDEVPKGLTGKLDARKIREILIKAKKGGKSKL
S16 viab conf = confirmation of cytotoxicity in S16 Pmp22-F2sN Schwann cells (luciferase reporters placed in the Pmp22 gene) | hit rate 7% among 690 | shares compounds with PMP22 txn prim | Potency, µM (top dose mostly 57.5 µM), without a hit: at the highest dose activity change, negative = viability loss, hits mostly cytotoxic | S16 Schwann cells viability, CellTiter-Glo ATP luminescence, 24 h; also: potency is read from the fitted curve at half-maximal effect; % is scaled to controls: 0 for no effect and ±100 for the full control effect
PMP22 txn conf = confirmation of modulators of PMP22 gene transcription in S16 cells. shares compounds with PMP22 txn prim. S16 Schwann cells Pmp22-F2sN, dual luciferase, 24 h. Potency, µM (top dose mostly 57.5 µM), without a hit: at the highest dose activity change, negative = inhibition, usual class: inhibitors. hit rate 22% among 690; active = clear falling dose curves in both reporters; inconclusive = both reporters move, but less clearly or upward; inactive = either reporter flat; the % is the FLuc reporter signal; also: potency is read from the fitted curve at half-maximal effect
Active calls of the source: *; i = inactive; u = inconclusive; x = no result given. The list is not random: actives were taken first. Their share in the collection is about 3.1%. Unless noted, calls follow the shape of the dose curve; as a rule, active = well fitted curve in the direction sought with a large enough effect; inconclusive = small, poorly fitted or top-dose-only effect, or another doubt; inactive = no such curve, though single readings can be large; an effect the other way counts as inactive or inconclusive.

SMILES	p53null 39C tox	S16 F2sN tox	PMP22 txn prim	OvCa metastasis	p53null 32C kill	pS6 MEF inh	NLuc sat counter	NLuc Km counter	FLuc counter	S16 viab conf	PMP22 txn conf
Cc1nn2c(=O)cc(COC(=O)c3ccccc3NC(=O)c3cccs3)nc2s1	u	-8%	7.1µM*	11%	-2%	0%	-4%	2%	-3%	9%	32%
Cc1ccc2oc(-c3ccc(Cl)cc3)c(O)c(=O)c2c1	u	u	u	2%	-28%	9.3µM*	x	x	x	x	x
O=C(Nc1ccncc1)C(=O)c1cn(Cc2ccc(Cl)cc2)c2ccccc12	x	x	x	-2%	x	x	x	x	x	x	x
COC(=O)C1CN(C#N)N(c2ccc(Cl)cc2)C12c1ccccc1-c1ccccc12 (configuration not stated)	u	x	x	x	8.9µM*	x	x	x	x	x	x
Cc1oc(-c2cccc(Cl)c2)nc1CN1CCC(C(=O)NCCCN2CCN(c3cccc(Cl)c3)CC2)CC1	u	u	12µM*	1%	-5%	0%	u	u	4%	27µM*	u
CCOc1ccc2nc(NC(=O)c3cccn(Cc4ccc(C)cc4)c3=O)sc2c1	26%	11%	-23%	-1%	-4%	-5%	x	x	x	x	x
CCN(CC)C(=O)c1ccc(C2=CC3(CCNCC3)Oc3cccc(O)c32)cc1	x	x	x	-7%	x	x	x	x	x	x	x
C[C@](O)(COc1ccc(C#N)cc1)C(=O)Nc1ccc(C#N)c(C(F)(F)F)c1	x	x	x	-8%	x	x	x	x	x	x	x

Compound activity from PubChem BioAssay.
